# Source: PubChem
# Sampled rows, rich in hits. Any-hit rate of the full collection: about 19%.
# HT1080 IDH1KD tx – HT-1080 IDH1 knockdown cell toxicity (counter line); HT-1080 IDH1 knockdown viability, ATP luminescence, 48 h; Potency, µM (top dose mostly 46.1 µM), most hits filed as cytotoxic; actives 2% (n = 360,000); AID 686971
#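 % activity derives from luminescence (CellTiter-Glo), normalised to DMSO and no-cell wells. HT-1080-IDH1KD cells, 750/well, had 48 h compound exposure at 37 °C.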
# KB-V1 cytotox – KB-V1 MDR subline cytotoxicity | KB-V1 MDR cells viability, CellTiter-Glo, 72 h | Potency, µM (top dose mostly 46.1 µM), most hits filed as cytotoxic | actives 3.4% (n = 400,000) | AID 1347076; also: nearly all actives have a fitted effect of over 60% in size
#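 Drug-selected KB-V1 cells, grown in DMEM lacking phenol red with 10% FBS, receive compound titrations; after three days at 37 degrees C, surviving cell ATP is quantified by CellTiter-Glo luminescence and responses normalized and curve-fitted.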
# KB-3-1 tox – kills parental KB-3-1 adenocarcinoma cells. actives 1.4% (n = 400,000). KB-3-1 viability, CellTiter-Glo ATP luminescence, 72 h. Potency, µM (doses to about 46.1 µM), hits mostly cytotoxic; also: nearly all actives have a fitted effect of over 60% in size
#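 Screening of KB-3-1 cells (DMEM, 10% FBS, phenol-red free) ran from lowest to highest compound concentration; after 72 h at 37 °C viability was read luminescently and curves fitted.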
# TDP1 cell CPT – growth inhibition of DT40 Tdp1-/-;hTDP1 cells with camptothecin (screen for TDP1 inhibitors) | chicken DT40 Tdp1-/-;hTDP1 cells + 20 nM CPT, ATP luminescence, 48 h | Potency, µM (top dose mostly 46.2 µM), most hits filed as inhibitors | actives 12% (n = 420,000) | AID 686979; also: nearly all actives have a fitted effect of over 55% in size
#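 Cell growth measured by CellTiter-Glo luminescence after a minimum 48 h, 37 C compound exposure with 20 nM CPT in Tdp1-knockout DT40 cells stably expressing hTDP1, seeded 400/well; qHTS titration format.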
# HT1080-NT tox – kills 2HG-producing HT-1080-NT fibrosarcoma cells; HT-1080-NT fibrosarcoma viability, CellTiter-Glo ATP luminescence, 48 h; Potency, µM (doses to about 46.1 µM), usual class: cytotoxic; actives 1.6% (n = 360,000); AID 686970;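 also: NT is the 2HG producing partner of a matched IDH1 knockdown line; nearly all actives have a fitted effect of over 55% in size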
#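 Read-out is CellTiter-Glo luminescence after 10 minutes at room temperature, following 48 hours' compound treatment of HT-1080-NT cells (750 cells/well, RPMI, 5% FBS, 37 degrees C).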
# DT40 TDP1 no CPT – qHTS for Inhibitors of human tyrosyl-DNA phosphodiesterase 1 (TDP1): qHTS in cells in absence of CPT. DT40 Tdp1-/- hTDP1 cells, no CPT, ATP luminescence, 48 h. Potency, µM (highest dose often 46.2 µM), hits mostly inhibitors. actives 15% (n = 420,000); also: nearly all actives have a fitted effect of over 55% in size
#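 Seeded 400 DT40-hTDP1 cells/well (vehicle DMSO, no 20 nM CPT); pinned compounds; ≥48 hr at 37 °C; CellTiter-Glo luminescence as viability measure.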
# A number is an active result; n = inactive; u = inconclusive; x = no result shown. Calls follow the shape of the dose curve; as a rule, active = well fitted curve in the direction sought with a large enough effect; inconclusive = small, poorly fitted or top-dose-only effect, or another doubt; inactive = no such curve, though single readings can be large; an effect the other way counts as inactive or inconclusive.
SMILES,HT1080 IDH1KD tx,KB-V1 cytotox,KB-3-1 tox,TDP1 cell CPT,HT1080-NT tox,DT40 TDP1 no CPT
COc1ccc(C(=O)Nc2ccc(-c3nc4ncccc4o3)cc2)cc1,x,n,n,n,x,n
Cc1nn(-c2ccccc2)c(C)c1/C=N/NC(=O)c1cc(O)cc(O)c1,n,n,n,n,n,n
COc1ccc(Cl)cc1CC1(C)C(=O)Nc2ccc(S(=O)(=O)NC3CCCCC3)cc21 (centres undefined),u,n,n,23µM,u,u
CCOc1ccc2oc(-c3ccccc3)c(C(=O)N(C)C)c2c1,n,n,n,u,n,18µM
COc1ccc(N(CCOc2ccccc2)S(=O)(=O)c2ccccc2)cc1,n,n,n,u,n,16µM
COc1ccc(/C(=N/Nc2ncnc3ccccc23)C(=O)O)cc1,23µM,n,n,21µM,23µM,u
CCCCSCCCNC(=O)c1ccc(CS(=O)(=O)c2ccc(OC)cc2)o1,n,u,n,18µM,n,u
COc1ccc(NC(=O)Cn2ccn(Cc3ccccc3)c(=O)c2=O)cc1Cl,x,x,x,n,x,n
Cc1ccc(C)c(N2CCN(C(=O)Nc3ccc4c(c3)N(C)C(=O)CS4)CC2)c1,u,n,n,20.6µM,n,16.4µM
COC(=O)c1c(-c2ccc(Cl)cc2)noc1N1CCN(c2cccc(C(F)(F)F)c2)CC1,x,n,n,15µM,x,23µM
CC(=O)Nc1ccc(OCc2cn(CC(=O)c3ccc(O)cc3)nn2)cc1,n,n,n,n,n,n
Cn1c(=O)n(CCCOc2ccc(Cl)cc2)c2ccccc21,n,n,n,15µM,n,18µM
O=c1nc(-c2ccccc2)c2cc(Br)ccc2[nH]1,n,n,n,0.33µM,n,0.23µM
OC[C@@H]1CN(Cc2ccc(F)cc2)C[C@H](n2cnc3c(Nc4ccccc4)ncnc32)O1,n,n,n,u,n,u
COc1ccc(CCNC(=O)CN(c2ccc(OC)c(OC)c2)S(=O)(=O)c2ccc(C)cc2)cc1,n,n,n,n,n,n
COc1cccc(CN2CCNC(=O)C2CC(=O)N(C)C2CCCCC2)c1 (centres undefined),n,n,n,n,n,n
O=C(Nc1ccccc1N1CCOCC1)c1ccc2ccccc2n1,n,u,n,u,n,16µM
CCOC(=O)c1c(C)oc2nc(C)nc(Nc3ccc(C)c(Cl)c3)c12,x,n,n,n,x,n
CC1CCN(S(=O)(=O)c2cn(CC(=O)N3CC(C)CC(C)C3)c(=O)c3ccccc23)CC1 (centres undefined),n,1.3µM,n,n,n,u
CC(C)c1ccc2occ(CC(=O)N(Cc3ccc(F)cc3)C3CCS(=O)(=O)C3)c2c1 (centres undefined),x,n,u,18µM,x,u
C=CCn1c(NC(=O)c2ccccc2Cl)c(C#N)c2nc3ccccc3nc21,n,8.2µM,u,16µM,n,21µM
CCc1ccc(Oc2c(C(F)(F)F)oc3c(CN4CCCC(C)C4)c(O)ccc3c2=O)cc1 (centres undefined),x,x,x,n,x,n
COc1ccc(C(=O)/C=C/Nc2ccc(S(=O)(=O)Nc3cccc(C(C)=O)c3)cc2)cc1,n,n,n,u,n,23.1µM
Cc1cc(C)n(-c2nc(NCCCN(C)C)c3c4c(sc3n2)COC(C)(C)C4)n1,n,n,n,n,n,u
CCOC(=O)c1sc(NC(=O)CC(C)c2ccccc2)nc1C (centres undefined),9.2µM,u,u,13µM,u,3.7µM
COc1ccc(NC(=O)CN(C)S(=O)(=O)c2ccc(C(=O)N3CCOCC3)s2)cc1,x,n,n,u,x,n
